Test results: PubChem BioAssay (NCI)
This is part of a sample that, as a whole, favours compounds with a hit. Of some 83,000 tested, about 20% had one in any assay.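 Treatment: one concentration, 48 hours, 96-well format. Scoring: percent growth, with anything below 10 considered active.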 Activity calls are given as the source filed them.

Tested on: HT29 colon
Assay: NCI-60 one-dose screen, 48 h (100 = growth as untreated, 0 = no growth, -100 = all killed)
Conditions: 10 µM unless noted
Protocol: Growth inhibition of the HT29 human tumor cell line is measured as a screen for anti-cancer activity. Cells are grown in 96 well plates and exposed to the test compound for 48 hours. Compounds are tested at a single concentration, which is 10^-5 M for most compounds. The reported endpoint is percent growth (GI% or GIPRCNT), where numbers from 0 - 100% represent growth inhibition, and numbers from -100% - 0 represent cell death. For example, a value of 40 represents 60% growth inhibition. A value of 0 means no net growth occurred over the course of the experiment. A value of -40 indicates 40% of cells at the beginning of the experiment died by the end of the experiment. A value of -100 means all cells are dead at the end of the experiment.
NCI-60 Human Tumor Cell Lines Screen was performed using the standard one-dose NCI protocol, which is described in more detail at https://dtp.cancer.gov/discovery_development/nci-60/default.htm.
Compounds with GIPRCNT values below 10 were considered active. Activity score was based on GIPRCNT using the following formula: […]
Score is 0 for GIPRCNT values of 100 or above, 50 for GIPRCNT values of 0, and 100 for GIPRCNT values of -100.

SMILES	growth
COc1ccc(C2[C@@H](c3ccccc3)C(=O)N2c2cc(OC)c(OC)c(OC)c2)cc1F (stereo not given in full)	-19.2% (active)
C=C1C(=O)O[C@H]2[C@H]1CC/C(CNC(=O)Cc1c[nH]c3ccccc13)=C\CC[C@@]1(C)O[C@@H]21	1.86% (active)
Nc1ncccc1O	26.6% (inactive)
c1ccc(-c2nc3ccccc3[nH]2)c(OCCCCCOc2ccccc2-c2nc3ccccc3[nH]2)c1	74.8% (inactive)
C=C(C)[C@@H]1CC[C@]2(C(=O)N3CCNCC3)CC[C@]3(C)[C@H](CC[C@@H]4[C@@](C)(CCC(=O)N5CCNCC5)[C@H](C(=C)C)CC[C@]43C)[C@@H]12	26.1% (inactive)
C#Cc1cccc(Nc2ncnc3cc(NC(=O)CCl)ccc23)c1	-65.5% (active)
O=C1C(Cl)=C(Nc2ccccc2)C(=O)c2ccccc21	-75.1% (active)
N[C@@H]1CCC[C@H]1NCCCCN1C(=O)c2cccc3cc([N+](=O)[O-])cc(c23)C1=O	14.3% (inactive)
COc1ccccc1S(=O)(=O)Nc1ccc2c3c(cc(CCC(=O)NCCCCNc4cccc5c4C(=O)N(C4CCC(=O)NC4=O)C5=O)cc13)C(=O)N2C (stereo not given)	48.4% (inactive)
C=C(C)[C@@H]1CC[C@]2(COC3CCCCO3)CC[C@]3(C)[C@H](CC[C@@H]4[C@@]5(C)C=C(C=O)C(=O)C(C)(C)[C@@H]5CC[C@]43C)[C@@H]12 (stereo not given in full)	-54.2% (active)
COc1ccc(C2CC(n3ccnc3)c3cc(OC)c(OC)c(OC)c32)cc1O (stereo not given)	102% (inactive)
COc1cccc(CNc2c3ccccc3nc3ccccc23)c1OC	14.4% (inactive)
CN(C)c1ccc([C@@H](C(=O)Nc2cccc([N+](=O)[O-])c2)N(C(=O)c2cc3ccccc3[nH]2)c2cccc([N+](=O)[O-])c2)cc1	101% (inactive)
CCCCO[C@@H]1C=C2[C@H]3CC(C)(C)C(=O)C[C@]3(C(=O)O[C@@H]3O[C@H](CO[C@@H]4O[C@H](CO)[C@@H](OC5OC(C)C(O)C(O)C5O)[C@H](O)[C@H]4O)[C@@H](O)[C@H](O)[C@H]3O)CC[C@@]2(C)[C@]2(C)CC[C@H]3C(C)(C)C(=O)CC[C@]3(C)[C@@H]12 (stereo not given in full)	43.2% (inactive)
C/C=C1/CN(CCCCC)CC[C@H]1C(=O)c1cc2ccccc2[nH]1	75.7% (inactive)
C/C(=C(\c1ccc(OCCN2CCCCCC2)cc1)c1ccc(OC(=O)c2ccccc2)cc1)c1ccc(Cl)cc1	1.67% (active)
O=C(c1c[nH]c2ccccc12)c1n[nH]c(=S)n1-c1ccc([N+](=O)[O-])cc1	98.6% (inactive)
Fc1cc2[nH]ncc2c2c3c(c(-c4cn[nH]c4C(F)(F)F)nc12)CCCC3	6.14% (active)
COc1cc(OC)c2c(=O)c3c(CC=C(C)C)cc(OC)c(O)c3oc2c1	95.4% (inactive)
O=c1cc(CNc2cc(F)cc(F)c2)c2ccc(I)cc2[nH]1	8.99% (active)

SMILES	growth
COc1cc([C@@H](CCO)C[C@H](C)c2ccc3ccccc3c2)cc(OC)c1OC	11.2% (inactive)
O=C(/C=C/c1ccco1)Nc1ncc(Cc2cc(Cl)ccc2Cl)s1	9.68% (active)
O=C(NCCCCO)c1cncnc1Nc1ccc2c(ccn2Cc2cccc(F)c2)c1	99.9% (inactive)
CC(=O)c1sc(-c2ccc(F)cc2)cc1O	105% (inactive)
COc1cc2c(cc1OCCCN1CCN(C(=S)SCCC(C#N)(c3ccccc3)c3ccccc3)CC1)N=C[C@@H]1CCCN1C2=O	-89.3% (active)
CC1(C)CC[C@]23CC[C@]4(C)[C@H](CC[C@@H]5[C@@]6(C)CCNCC(C)(C)[C@@H]6CC[C@]54C)[C@H]2[C@H]1OC3	18.6% (inactive)
CCSc1ccnc(N)n1	113% (inactive)
CCOC(=O)c1c(NC(=O)c2ccccc2)sc2c3c(ccc12)OCN(C)C3	-20.3% (active)
CCOC(=O)C1=C(CCl)N(C)C(=O)NC1c1ccc2c(c1)OCO2 (stereo not given)	38.7% (inactive)
O=C1/C(=C/c2ccc(Cl)cc2)CN(C(=O)C(Cl)Cl)C/C1=C\c1ccc(Cl)cc1	-31% (active)
C=CN(C(=O)N1CCN(c2cc3c(cc2F)c(=O)c(C(=O)O)cn3C2CC2)CC1)c1nc(-c2ccccc2)cs1	93.1% (inactive)
COc1ccc2c(c1)C(C)Cc1c(ncnc1-n1cnc3cc(C)ccc31)N2C (stereo not given)	5.82% (active)
O=C1O[C@@H](c2ccccc2Cl)[C@@H]2c3cc4c(cc3CCN12)OCO4	86.4% (inactive)
Cn1c2ccccc2c2c3c(c4c5cc(Br)ccc5n(C)c4c21)C(=O)N(O)C3=O	52.6% (inactive)
COC(=O)c1c2c(c[n+]([O-])c1C)C(=O)C=C(NCc1ccccc1)C2=O	0.45% (active)
CN(C)CCCn1c2c(c3cnccc3c1=O)C(=O)c1ccccc1-2	-2.38% (active)
COc1nc(/C=C\Nc2ccc3c(c2)OCCOCCOCCOCCO3)nc(OC)n1	99.5% (inactive)
O=C(/C=C/c1ccccc1)c1ccc(-n2cc(CN3CCN(c4cc5c(cc4F)c(=O)c(C(=O)O)cn5C4CC4)CC3)nn2)cc1	79.2% (inactive)
O=C(Oc1ccc2c(c1)sc1nc(-c3ccccc3)[nH]c(=O)c12)C(F)(F)F	75.6% (inactive)
CN(C)Cc1ccc(NC(=O)c2cncc(C#Cc3cnc(N)c4ncccc34)c2)cc1C(F)(F)F	-50.1% (active)
